The list is not random: actives were taken first. Their share in the collection is about 2.5%.
Cruzain inh noDet: qHTS Assay for Promiscuous and Specific Inhibitors of Cruzain (without detergent); purified cruzain, Z-FR-AMC fluorescence, no detergent; Potency, µM, for inactives: max response, negative = inhibition, actives largely listed as inhibitors; actives 2.3% (n = 200,000);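 further: plate controls were enzyme without inhibitor for no effect and buffer without enzyme for full effect; nearly all actives have a fitted effect of over 40% in size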
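Detergent-free condition (0.00005% Triton X-100) in acetate buffer pH 5.5 with DTT. 1.5 nM enzyme and compound were pre-mixed 15 min, then 2 uM Z-FR-AMC substrate added; reaction progress from fluorescence change between first and third reads (60 s).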
Cruzain Triton: qHTS Assay for Promiscuous and Specific Inhibitors of Cruzain (with detergent). purified cruzain, Z-FR-AMC fluorescence, 0.01% Triton. Potency, µM, inactives show max response, negative = inhibition, actives largely listed as inhibitors. actives 0.43% (n = 200,000). AID 1478, 2009;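 further: plate controls were neutral wells for no effect and buffer without enzyme for full effect; nearly all actives have a fitted effect of over 40% in size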
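Purified cruzain (1.5 nM final) was preincubated with compounds for 15 min at room temperature in 100 mM sodium acetate pH 5.5, 5 mM DTT, 0.01% Triton X-100. Reaction started with 2 uM Z-FR-AMC; AMC fluorescence change over 60 s gave activity.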
Papain inh: qHTS Assay for Inhibitors of Papain: Counterscreen for Cruzain Assay | purified papain, Z-FR-AMC fluorescence cleavage | actives 41% (n = 410) | Potency, µM, inactives show max response, negative = inhibition, actives largely listed as inhibitors | shares compounds with Cruzain Triton;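 further: 0% = no-compound wells and -100% = no-enzyme wells; nearly all actives have a fitted effect of over 35% in size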
Target sequence (P00784 whole entry, looked up): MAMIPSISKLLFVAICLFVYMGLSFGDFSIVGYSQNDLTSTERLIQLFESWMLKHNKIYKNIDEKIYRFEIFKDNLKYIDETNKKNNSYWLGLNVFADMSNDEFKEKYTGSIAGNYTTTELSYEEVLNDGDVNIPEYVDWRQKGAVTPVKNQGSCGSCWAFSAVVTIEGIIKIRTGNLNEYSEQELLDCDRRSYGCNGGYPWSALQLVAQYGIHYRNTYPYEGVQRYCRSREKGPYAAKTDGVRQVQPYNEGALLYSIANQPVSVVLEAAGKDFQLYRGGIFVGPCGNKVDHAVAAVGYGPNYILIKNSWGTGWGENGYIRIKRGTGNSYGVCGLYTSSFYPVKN
The depositor's hits bear a star. The call rests on the fitted dose curve; in most records, active means well fitted curve in the direction sought with a large enough effect; inconclusive means small, poorly fitted or top-dose-only effect, or another doubt; inactive means no such curve, though single readings can be large; an effect the other way counts as inactive or inconclusive. Potency means the concentration at half of the fitted maximal effect.

For CC/C=C1/N=C2C(=O)N(C)C(=O)N=C2N(C)N1 the results were Papain inh -12.9%.
`CCOc1ccc(N(C)C(CNS(=O)(=O)c2ccccc2)c2ccccc2)cc1` (stereo unspecified) gave Cruzain inh noDet 6.5% and Cruzain Triton -10.8%.
Screening O=C(CNC(=O)c1ccccc1)N[C@@H](C(=O)Nc1cc(C(F)(F)F)ccc1Cl)c1ccccc1 returned Papain inh -10.3%.
Cc1ccc(S(=O)(=O)N2CCN(C(=O)CSc3ncc(C(F)(F)F)cc3Cl)CC2)cc1 was read as Cruzain inh noDet 6.5% and Cruzain Triton -4.1%.
`NCCc1ccc(S(=O)(=O)O)cc1[N+](=O)[O-]` gave Cruzain inh noDet 2.7% and Cruzain Triton -0.9%.
`Cc1cc(S(=O)(=O)Nc2ccc(-c3ccc(N4CCCCC4)nn3)cc2)c(C)cc1Cl` gave Cruzain inh noDet -6.7% and Cruzain Triton -1.3%.
For O=C(NCCc1ccc(Cl)cc1)c1ccc2c(c1)N(Cc1ccccc1F)C(=O)c1ccccc1S2(=O)=O the results were Cruzain inh noDet inconclusive and Cruzain Triton 0.7%.
Screening CCOCCCNC(=S)NCCNc1nc2ccc(C)cc2cc1C#N returned Cruzain inh noDet 3.8% and Cruzain Triton -3.3%.
NC(=S)N/N=C/c1ccc(-c2ccc(Cl)c(Cl)c2)o1 was read as Cruzain inh noDet 0.631µM*, Cruzain Triton 0.631µM* and Papain inh 6.31µM*.
`COc1cc(C(=O)NCc2ccc3c(c2)CCN3C(=O)c2ccc(Cl)cc2)cc(OC)c1OC` gave Cruzain inh noDet inconclusive and Cruzain Triton -3.2%.
Screening Cc1oc2ncn(CC(C)C)c(=O)c2c1C(=O)NCCc1ccc(Cl)cc1 returned Cruzain inh noDet -14.8% and Cruzain Triton -0.8%.
For Cc1nc(-c2cccc(NC(=O)Nc3ccc([N+](=O)[O-])cc3)c2)no1 the results were Cruzain inh noDet -20.7% and Cruzain Triton -18.8%.
`O=C(Nc1ccccc1)N(CCc1nc2ccccc2[nH]1)C1CCCC1` gave Cruzain inh noDet -5.8% and Cruzain Triton 0.3%.
Screening NC(=S)N/N=C\c1ccc(-c2cccc(Cl)c2Cl)o1 returned Cruzain inh noDet 0.631µM*, Cruzain Triton 0.631µM* and Papain inh 2.82µM*.
CCCNc1nc(C#N)nc(Nc2ccccc2)n1 was read as Papain inh 1µM*.
For Cc1cccc(OCCCn2c(CCNC(=O)C3CCCCC3)nc3ccccc32)c1 the results were Cruzain inh noDet -4.0%, Cruzain Triton 2µM* and Papain inh 15.8µM*.
O=C(O)[C@H](Cc1cnc[nH]1)N1C(=O)c2ccccc2C1=O was read as Cruzain inh noDet -5.5% and Cruzain Triton 2.9%.
Screening Cc1cc(OCC(=O)Nc2ccc(N3CCCC3)cc2)cc(C)c1Cl returned Cruzain inh noDet 3.98µM*, Cruzain Triton inconclusive and Papain inh 3.3%.
Screening Cc1ccc(-c2nc3c4ccccc4n(CC(=O)N4CCN(c5ccc(F)cc5)CC4)c(=O)n3n2)cc1 returned Cruzain inh noDet 4.0% and Cruzain Triton 0.5%.
`CCOc1ccc(S(=O)(=O)N2CCCCC2)c2ccccc12` gave Cruzain inh noDet -5.1% and Cruzain Triton -1.2%.
Screening CCOC(=O)NC(=O)CSc1nc(C)cc(C(F)(F)F)c1C#N returned Cruzain inh noDet -0.2% and Cruzain Triton -2.9%.
Screening C=Cc1ccc(Cn2c(SCC(=O)N3CCN(c4ccc(F)cc4)CC3)nc3ccccc32)cc1 returned Cruzain inh noDet -2.2% and Cruzain Triton -2.3%.
Screening Cc1cccc(NS(=O)(=O)c2ccc3c(c2)CCN3C(=O)C2CCC2)c1 returned Cruzain inh noDet -8.8% and Cruzain Triton -8.3%.
O=C(N[C@@H](Cc1ccccc1)C(=O)CCl)OCc1ccccc1 was read as Cruzain inh noDet 0.316µM*, Cruzain Triton 0.159µM* and Papain inh 5.01µM*.
`C=C(C)C(=O)OC1(C(F)(F)F)Oc2cc(C)ccc2NC1=O` (stereo unspecified) gave Cruzain inh noDet 7.94µM*, Cruzain Triton 6.31µM* and Papain inh 28.2µM*.
`COc1ccc(Nc2oc(-c3ccc(COc4ccccc4)o3)nc2C#N)cc1` gave Cruzain inh noDet inconclusive and Cruzain Triton 2.0%.
For Cc1cccc(-n2ccnc2SCC(=O)Nc2nnc(C)s2)c1 the results were Cruzain inh noDet 3.5% and Cruzain Triton 4.7%.
`O=S(=O)(c1ccccc1)N1CCC2(CCCN(c3ccccc3)C2)CC1` gave Cruzain inh noDet 2.4% and Cruzain Triton -0.5%.
`Cc1ccc(N2CCN(S(=O)(=O)c3ccc(F)c(C(=O)Nc4ccc(Cl)cc4Cl)c3)CC2C)cc1` (stereo unspecified) gave Cruzain inh noDet -8.9% and Cruzain Triton 0.7%.
Screening Cc1oc(=O)c(NC(=O)c2ccc(Cl)cc2)cc1C(=O)c1ccccc1 returned Cruzain inh noDet 2µM*, Cruzain Triton 2.51µM* and Papain inh 8.2%.
Screening O=[N+]([O-])c1ccccc1S(=O)(=O)NCC1CCC(CNCC2CCc3ccccc3C2)CC1 (stereo unspecified) returned Cruzain inh noDet -4.8%, Cruzain Triton -3.1% and Papain inh 5.4%.
Screening Cc1ccc(Cn2c(CCNC(=O)c3cccc(C)c3)nc3ccccc32)cc1 returned Cruzain inh noDet 24.6%, Cruzain Triton 5.01µM* and Papain inh -12.5%.
O=C(O)c1c(Sc2ccccc2)c2cc(Cl)ccc2n1Cc1ccc(Cl)cc1 was read as Cruzain inh noDet inconclusive, Cruzain Triton 28.2µM* and Papain inh 28.2µM*.
`COc1cccc(N2CCN(CC(=O)NCc3cccs3)CC2)c1` gave Cruzain inh noDet -3.5% and Cruzain Triton 0.8%.
For CCc1ccc2[nH]c(=O)c(CN(Cc3ccccc3)Cc3nnnn3C(C)(C)C)cc2c1 the results were Papain inh -25.9%.
C=CC[C@](C)(O)c1ccccc1 was read as Cruzain inh noDet -1.1% and Cruzain Triton 1.5%.
Screening CCCCNC(=O)Cn1c(SCc2cccc(F)c2)nc2ccncc21 returned Papain inh -10.3%.
`CSc1ccc(CNC(=O)C2CCCN(S(=O)(=O)N(C)c3ccc(F)cc3)C2)cc1` (stereo unspecified) gave Cruzain inh noDet 14.2% and Cruzain Triton -5.2%.
`CCc1nnc(NC(=O)Nc2ccc(OC)cc2)s1` gave Cruzain inh noDet 8.6% and Cruzain Triton 2.1%.
CCC(C(=O)NC1CCCCC1)n1c(SCc2cccc(F)c2)nc2ccncc21 (stereo unspecified) was read as Cruzain inh noDet inconclusive, Cruzain Triton 12.6µM* and Papain inh -14.0%.
For CCc1ccc2[nH]c(=O)c(CN(Cc3cccnc3)Cc3nnnn3Cc3ccccc3)cc2c1 the results were Papain inh -4.1%.
Cc1ccc(F)cc1NCC(=O)Nc1ccc(Br)cc1 was read as Cruzain inh noDet -6.4% and Cruzain Triton -7.2%.
Screening CCOc1ccc(OCC)c(NC(=O)c2nnn(CC(=O)Nc3ccc(C)cc3C)c2N)c1 returned Cruzain inh noDet 0.7% and Cruzain Triton -1.6%.
O=[N+]([O-])c1cccc(/C=N\Nc2ccc3ccccc3n2)c1O was read as Cruzain inh noDet 0.6% and Cruzain Triton 1.8%.

Screening data: PubChem, National Center for Advancing Translational Sciences (NCATS)
